Screening results: PubChem BioAssay, several laboratories
Hits are enriched below; roughly 4.3% of the tested compounds scored in any of these assays.
sPLA2-III inh: Blocks human group III sPLA2 activity | QFRET BODIPY PC-A2 liposome hydrolysis, fluorescence | inhibition, % at 12.2 µM | 370,000 compounds, 0.56% hits;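 active = inhibition above mean plus 3 SD of compounds lying within the high and low control bounds, cut at about 19% in these data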;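 also: 0% = median of test compound wells and 100% = no enzyme DMSO wells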
NR3A LBD binder: modulates the human NR3A ligand-binding domain; Tm shift relative to glycine control, % at 25 µM; 340,000 compounds, 2.5% hits; NR3A LBD differential scanning fluorimetry, Tm shift; 0% = protein alone, 100% = glycine-bound protein; AID 1259313;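 active = melting temperature shift of at least 10% of the positive control shift, at one fixed dose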
FAS TE block: inhibitors of human fatty acid synthase thioesterase domain; inhibition, % at 15 µM; recombinant FAS-TE, OMFH fluorogenic substrate, fluorescence endpoint; P49327; 360,000 compounds, 0.67% hits; AID 602261;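 active = compounds whose normalised, plate-corrected inhibition of enzyme fluorescence in the single-dose primary screen is 50% or more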;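 also: 0% = DMSO with enzyme and 100% = substrate without enzyme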
ADAM17 inh: ADAM17 inhibition, QFRET primary screen | P78536 | recombinant ADAM17, EDANS/DABCYL FRET peptide cleavage | inhibition, % at 6.95 µM | 370,000 compounds, 0.83% hits;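 active = inhibition above the mean of compounds lying between control limits plus 3 SD, set per campaign, cut at about 8.5% in these data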;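 also: 0% = DMSO-only wells as the low control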
ADAM10 inh: inhibits human ADAM10 | O14672 | recombinant ADAM10, EDANS/DABCYL FRET peptide cleavage, 3 h | inhibition, % at 7 µM | 370,000 compounds, 0.62% hits;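 active = inhibition above a per-campaign cutoff equal to the mean of compounds falling between control-based bounds plus 3 SD, cut at about 20% in these data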;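 also: 0% = DMSO wells while the 100% control is not disclosed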
Target sequence (O14672 214-748 limits assumed): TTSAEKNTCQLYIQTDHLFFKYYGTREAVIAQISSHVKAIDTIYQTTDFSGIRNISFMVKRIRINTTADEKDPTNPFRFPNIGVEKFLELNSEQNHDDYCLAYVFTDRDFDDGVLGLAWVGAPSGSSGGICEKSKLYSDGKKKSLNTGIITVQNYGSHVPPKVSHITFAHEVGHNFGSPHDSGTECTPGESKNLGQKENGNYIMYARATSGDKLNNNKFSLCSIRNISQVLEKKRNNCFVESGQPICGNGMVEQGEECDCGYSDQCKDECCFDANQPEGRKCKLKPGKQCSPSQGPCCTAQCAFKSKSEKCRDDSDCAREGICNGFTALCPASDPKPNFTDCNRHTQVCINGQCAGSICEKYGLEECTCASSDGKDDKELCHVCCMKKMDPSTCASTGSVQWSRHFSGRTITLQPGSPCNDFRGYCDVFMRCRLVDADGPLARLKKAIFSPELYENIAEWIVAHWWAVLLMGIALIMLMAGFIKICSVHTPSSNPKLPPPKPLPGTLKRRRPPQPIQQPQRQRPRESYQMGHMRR
FAS-TE conf: FAS thioesterase (human) inhibition, confirmation. 2,300 compounds, 45% hits. shares compounds with FAS TE block. recombinant FAS-TE, OMFH fluorogenic substrate, fluorescence. AID 624325. inhibition, % at 15 µM;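 active = compounds inhibiting the enzyme by at least 50% at 15 µM in any one of the replicates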;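 also: 0% = enzyme with DMSO only and 100% = wells lacking enzyme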
* hit, by the source's call; i = inactive; . = not tested or not shown.

SMILES	sPLA2-III inh	NR3A LBD binder	FAS TE block	ADAM17 inh	ADAM10 inh	FAS-TE conf
CN(C)S(=O)(=O)c1ccc(Oc2ccccc2)cc1	-3	-1	1	-3	-2	.
C[C@H]1[C@@H](OC(=O)NCc2ccc(C(F)(F)F)cc2)CC[C@@]23CCCN2C(=O)CCC[C@@H]13	2	.	.	1	5	.
CCOC(=O)c1sc(NC(=O)CSc2n[nH]c(-c3ccncc3)n2)c(C#N)c1C	-7	-4	-16	-4	0	.
C=CCN1C(=O)/C(=C/c2ccc(OC(C)=O)c(OCC)c2[N+](=O)[O-])SC1=S	-11	4	75*	6	19	46*
O=Cc1s/c(=N\S(=O)(=O)c2ccccc2)n(CCCCl)c1Cl	-2	1	76*	2	9	83*
O=C(COc1ccc(S(=O)(=O)N2CCCCC2)cc1)Nc1ccccc1F	1	4	52*	0	-7	55*
COc1ccccc1[C@@H]1C(c2ccccc2)=NN(c2ccc(Br)cc2)[C@H]1C(=O)N1CCOC1=O	-6	-8	74*	-140	i	13
COc1ccccc1/C=C(\NC(=O)c1ccc(OC)c(OC)c1)C(=O)Nc1cc([N+](=O)[O-])ccc1C	13	-1	60*	-10	-1	71*
CC(C)(C)NC(=O)/C(=C\C=C\c1ccccc1)NC(=O)c1ccc([N+](=O)[O-])cc1	-9	15*	78*	0	6	89*
O=C(Nc1nc(-c2ccc3ccccc3c2)cs1)C1CCN(S(=O)(=O)c2cccs2)CC1	-2	-8	88*	2	-1	7
COC(=O)c1cc(C(=O)Nc2nnc(C3CC3)s2)cc([N+](=O)[O-])c1	6	-7	51*	-3	-6	60*
O=C(C[C@H]1C[C@H](C(=O)N2CCOCC2)[C@@]2(CCC3CCCC3)c3[nH]c4ccc(Cl)cc4c3CCN2C1=O)NCCN1CCOCC1	8	0	85*	-4	1	76*
C[C@@]12C(=O)Nc3cc(Cl)ccc3C(=O)N1[C@H]1c3ccccc3OC[C@@H]1[C@@H]2c1ccccc1	.	-5	87*	.	.	37
COC(=O)C1=C(C(=O)OC)[C@@H]2N(Cc3ccccc3)c3ccccc3[C@@]23C[C@@H](C(=O)OC)N(C(=O)c2cc(C)oc2C)C3=N1	-9	-5	59*	3	7	15
COc1ccc(-c2cc(=O)c3c(O)cc(O)cc3o2)cc1	-7	0	8	-7	-4	.
Cc1ccc(-c2ccc(SCC(=O)Nc3ccc4c(c3)OCCO4)nn2)cc1	-15	-6	15	4	9	.
Cc1ccc(S(=O)(=O)N2CCOCC2)cc1NC(=O)CSc1nc2ccccc2c(=O)n1Cc1ccccc1	16	14*	50*	-1	-5	24
COc1ccc(C2C(C(=O)Nc3ccc(C)c(C)c3)CCC(=O)N2c2ccc(OC)cc2)cc1 (configuration not stated)	-21	.	.	0	2	.
Cc1cccc(C2=NN(c3ccccc3)[C@@H](C(=O)N3CCOC3=O)[C@@H]2c2ccc([N+](=O)[O-])cc2)c1	-14	8	92*	7	13	17
Oc1ccccc1-c1ccn[nH]1	5	-1	-12	-2	-4	.
Cc1ccc(CS(=O)(=O)c2ncc(Cl)c(C(=O)Nc3ccc(OC(F)F)cc3)n2)cc1	-12	-5	52*	-1	7	43
CCN1CCCCC(NC(=O)c2ccccc2OC)C1=O (configuration not stated)	10	.	.	-8	-13	.
O=C(CSc1nc2cc(Cl)ccc2c(=O)n1Cc1ccco1)Nc1ccc(S(=O)(=O)N2CCOCC2)cc1	-2	3	88*	4	15	18
CCc1nc2c(OCc3ccc(Cl)cc3)cccn2c1N(C=O)Cc1ccc(OC)cc1	-6	.	54*	3	9	62*
C=CCN1C(=O)[C@@H](CC(=O)N2CCCCC2)[C@]2(C(=O)OCC)CCCCC/C=C/12	2	.	.	-1	2	.
O=C(CN(C(=O)c1ccccc1Cl)C1CCCCC1)Nc1ccc(Cl)c([N+](=O)[O-])c1	0	4	62*	3	10	14
